An excerpt weighted towards active compounds, which were near 3.9% of everything screened.
KKLEB tox = counter-screen for CF NF-kB inhibitors: cytotoxicity; KKLEB CF airway cells viability, ATPlite luminescence, overnight; hits give low values; cells stimulated with P. aeruginosa culture filtrate; activity change (cytotoxicity), % at 5 µM; 360,000 compounds, 0.36% hits; AID 602141;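 active = corrected activity change at or below -50% at 5 µM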
CF NFkB inh = blocks PAF-induced NF-kB reporter in cystic fibrosis cells; KKLEB NF-kB-GFP reporter, GFP fluorescence overnight; inhibition, % at 5 µM; 360,000 compounds, 0.86% hits; AID 588850;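 active = at least 50% inhibition at 5 µM, scaled per plate between neutral and stimulator controls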;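 note: PAF is a Pseudomonas aeruginosa culture filtrate used as stimulus; plate controls were PAF-stimulated DMSO wells for no effect and unstimulated DMSO wells for full effect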
TWEAK Fn14 block = TWEAK-Fn14 signaling inhibition. TWEAK-stimulated Fn14 reporter cells, luciferase luminescence, 8 h. inhibition, % at 10 µM. 360,000 compounds, 2% hits. AID 1159606; in the data active = inhibition above about 50%
HIF-2a block = blocks HIF-2a reporter activity | 360,000 compounds, 0.72% hits | inhibition, % at 18.8 µM | 786-0 RCC cells HIF-2a reporter, luciferase luminescence, overnight;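 active = inhibition of the luminescence signal of 40% or more relative to plate controls, in a single-dose primary screen at 18.75 µM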
TROY NFkB inh = TROY signaling inhibition; AID 1347056; 360,000 compounds, 0.98% hits; Q293 LMP1-TROYcd NF-kB luciferase reporter, 4 h; inhibition, % at 10 µM;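 active = compounds whose plate-normalised and pattern-corrected inhibition of the luciferase reporter signal at the single screening dose is 50% or more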
Peg3 prom inh = Peg3 promoter activity inhibition; HeLa PEG-Prom luciferase reporter, luminescence, overnight; inhibition, % at 20 µM; 360,000 compounds, 1.7% hits; AID 588405;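 active = inhibition of at least 50% at 20 µM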
HIF-2a inh conf = confirmation of HIF-2a inhibitors; shares compounds with HIF-2a block; 786-0 RCC cells, HIF-2a luciferase reporter luminescence, overnight; inhibition, % at 18.8 µM; 1,800 compounds, 56% hits;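 active = mean inhibition across four replicates of at least 40 percent at the single tested concentration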
HIF-1a cs = inhibits HIF-1a reporter, a counter-screen for HIF-2a inhibitors; MiaPaCa-2 HIF-1a luciferase reporter, desferoxamine, overnight; 1,800 compounds, 72% hits; shares compounds with HIF-2a block; inhibition, % at 18.8 µM; AID 651589;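 active = mean inhibition of the reporter signal across four replicates at the single tested dose of 50% or more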
Numbers without * were called inactive.

Screening CCOC(=O)c1cccc(C2=C(CNC(=O)c3ocnc3C)[C@H]3CC[C@@H](C2)N3Cc2ccccc2)c1 returned KKLEB tox -7.4, CF NFkB inh 9.7, TWEAK Fn14 block -10.0, HIF-2a block 7.1, TROY NFkB inh -8.8 and Peg3 prom inh -21.2.
CCOC(=O)[C@]12Cc3cc(OC)ccc3[C@H]1N(C)C(=O)c1cc(OC)ccc12 was read as TWEAK Fn14 block 33.5, HIF-2a block 11.8 and TROY NFkB inh 32.5.
Screening COc1cc2c(cc1/C=C/[N+](=O)[O-])OCO2 returned KKLEB tox -3.2, CF NFkB inh 25.9, TWEAK Fn14 block 63.7*, HIF-2a block 71.0*, TROY NFkB inh 61.5*, Peg3 prom inh 109.7*, HIF-2a inh conf 78.8* and HIF-1a cs 98.0*.
`CC(=O)OC[C@]12CCC(C)=C[C@H]1O[C@@H]1[C@H](O)[C@@H](OC(C)=O)[C@@]2(C)[C@]12CO2` gave KKLEB tox -55.6*, CF NFkB inh 104.5*, TWEAK Fn14 block 98.2*, HIF-2a block 90.0*, TROY NFkB inh 83.9*, Peg3 prom inh 108.0*, HIF-2a inh conf 80.6* and HIF-1a cs 105.5*.
For CCOC(=O)[C@]12Cc3cc(C)ccc3[C@H]1N(C(C)C)C(=O)c1ccccc12 the results were TWEAK Fn14 block -59.1, HIF-2a block 87.8*, TROY NFkB inh 18.0, HIF-2a inh conf 92.6* and HIF-1a cs 107.7*.
Screening COC(=O)C1=C(c2cc3ccccc3o2)C[C@@H]2CC[C@H]1N2C(=O)NCc1cccc2ccccc12 returned KKLEB tox -20.7, CF NFkB inh 15.9, TWEAK Fn14 block 5.9, HIF-2a block 17.6, TROY NFkB inh 0.0 and Peg3 prom inh 7.3.
CN1C2c3ccccc3C3C4c5ccccc5C(C31)C(C2[N+](=O)[O-])N4C (stereo not drawn) was read as KKLEB tox 1.7, CF NFkB inh -25.9, TWEAK Fn14 block 23.0, HIF-2a block 10.3, TROY NFkB inh -7.6 and Peg3 prom inh 17.9.

Assay outcomes from PubChem.
